This is an account of results in PubChem BioAssay (EPA / NIEHS).

Inconclusive results are not listed. Some structures have more than one record in an assay (separate samples or runs), and their calls can disagree. Active and inactive are the calls of the source. The calls were made as follows, unless noted: active = hit-call score of the fitted dose curve at least 0.9, where 1 is the maximum; inactive = score below 0.9.

A short description of experiment [1]: BSK_BT_PBMCCytotoxicity: PBMC Cytotoxicity Assessment in the BioMAP Diversity Plus: BT Assay (AID 2284225).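 Also: PBMC viability measured by Alamar Blue dye reduction fluorescence.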 The conditions noted are these: primary human B cells with PBMC. The method, boiled down: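 PBMC (75,000/well) pretreated with compound 1 h, then activated with SEB and TSST-1 (20 ng/mL each final), incubated 90 h; Alamar Blue added 6 h, fluorescence read at 546/580 nm. Fitted relative to DMSO.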

Read-out in experiment [2]: Secreted IgG (sIgG), gene 3500
Description: BSK_BT_sIgG: BioMAP Diversity Plus: BT Assay for Secreted IgG (sIgG) Biomarker Activity (AID 2284226). The conditions noted are these: primary human B cells with PBMC. The method, boiled down:
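Human B cell plus PBMC co-culture; secreted IgG measured by ELISA 24 h after chemical dosing. Response fitted in positive direction relative to DMSO baseline.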

The nature of experiment [3]: BSK_BT_Bcell_Proliferation: Viability Assessment in the BioMAP Diversity Plus: BT Assay for B cell Proliferation (AID 2284227). The conditions noted are these: primary human B cells with PBMC. The method, boiled down:
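Read-out is absorbance at 560 nm from sulforhodamine B staining of total protein, reflecting relative cell numbers in a human B cell and PBMC co-culture after 72 h of chemical exposure. Values were referenced to DMSO.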

Read-out in experiment [4]: Tumor necrosis factor (Homo sapiens) (UniProt P01375)
Description: BSK_BT_xTNFa: BioMAP Diversity Plus: BT Assay for Tumor necrosis factor alpha (TNF-alpha) Biomarker Activity (AID 2284230). The conditions noted are these: primary human B cells with PBMC. The gist of the method:
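Human primary co-culture of B cells and peripheral blood mononuclear cells; TNF-alpha in supernatant, 24 h post-dose, Luminex multiplex; DMSO = baseline.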

Read-out in experiment [5]: Vascular cell adhesion molecule 1 (VCAM1), VCAM1 (gene 7412)
Description: BSK_MyoF_VCAM1: BioMAP Diversity Plus: MyoF Assay for Vascular cell adhesion molecule 1 (VCAM1) Biomarker Activity (AID 2284231). The conditions noted are these: primary human lung fibroblasts. The gist of the method: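 MyoF system, lung fibroblasts; 24 h post-dose; VCAM-1 by ELISA; gain-of-signal fit vs DMSO baseline.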

The nature of experiment [6]: TAMU_PeakParms_SingleDonor1434_Chronotropy: Texas A&M University (TAMU) 1.5-hr Human Induced Pluripotent Stem Cell (iPSC)-derived Cardiomyocytes Calcium (Ca+2) Flux Assay for Cardiotoxicity: Chronotropy (changes in peak frequency) (AID 2284217). The conditions noted are these: actives raise or lower the signal. The gist of the method: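 iPSC-CMs, donor 1434; 4 conc (0.2–100 uM), 0.5% v/v DMSO, 90 min, 37C/5% CO2; Ca2+ flux fluorescence → peak.freq.avg; peak.freq.avg = 0 dropped; bidirectional fit vs DMSO; EC05 POD.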

Experiment [7] is described as follows: TAMU_HCS_1.5hr_SingleDonor1434_Cytotoxicity: Cytotoxicity Assessment using High-content Screening (HCS) Fluorescent Imaging for the Texas A&M University (TAMU) 1.5-hr Human Induced Pluripotent Stem Cell (iPSC)-derived Cardiotoxicity Assay (AID 2284234; active = hit-call score of the fitted dose curve at least 0.9, where 1 is the maximum). The method, boiled down: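 Human iPSC-derived cardiomyocytes dosed at 0.2, 1, 10, 100 uM final (0.5% DMSO) for 90 min at 37 C. Hoechst 33342-stained nuclei counted by 10x high-content imaging; POD is EC10, a 10% drop in total cell count versus DMSO.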

Experiment [8] can be described thus: TAMU_PeakParms_SingleDonor1434_QT: Texas A&M University (TAMU) 1.5-hr Human Induced Pluripotent Stem Cell (iPSC)-derived Cardiomyocytes Calcium (Ca+2) Flux Assay for Cardiotoxicity: QT (decay-rise ratio) (AID 2284235; active = hit-call score of the fitted dose curve at least 0.9, where 1 is the maximum). The gist of the method: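 iPSC-derived cardiomyocytes (single donor 1434) dosed at 0.2, 1, 10, 100 uM final in 0.5% DMSO, 90 min at 37C. Ca2+ flux fluorescence decay/rise ratio; EC05 (5% increase versus DMSO) as POD, excluding beat-arrest and severe-notch data.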

Experiment [9] can be described thus: CCTE_Mundy_HCI_Cortical_Synap_Neur_Matur_NeuriteLength: CCTE's Synaptogenesis and Neurite Maturation Assay in rat cortical cells for Neurite Length, Mundy Lab (AID 2284214). The gist of the method:
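Rat primary cortical cultures, AraC added DIV 5, dosed DIV 7 through DIV 12 […]. Fixed, MAP2/synaptophysin immunostained with Hoechst; neurite length by high-content imaging, fitted in positive direction versus DMSO.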

Experiment [10] in a line: CCTE_Mundy_HCI_Cortical_Synap_Neur_Matur_NeuriteSpotCountPerNeuron: CCTE's Synaptogenesis and Neurite Maturation Assay in rat cortical cells for Neurite Spot Count per Neuron Count, Mundy Lab (AID 2284215). The method, boiled down: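 Read-out: neurite-associated synaptophysin puncta per neuron, imaged by high-content analysis after MAP2, synaptophysin and Hoechst staining. Rat primary cortical cultures, dosed DIV 7 through DIV 12; DMSO served as baseline.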

Experiment [11] in a line: CCTE_Mundy_HCI_Cortical_Synap_Neur_Matur_SynapseCount: CCTE's Synaptogenesis and Neurite Maturation Assay in rat cortical cells for Synapse Count, Mundy Lab (AID 2284218). The gist of the method: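 Rat primary cortical cultures, AraC at DIV 5, chemical dosing DIV 7 to DIV 12 (288.33 h). Fixed cells stained for MAP2, synaptophysin and Hoechst; synapses per neuron counted by high-content imaging, loss of signal versus DMSO.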

A short description of experiment [12]: CCTE_Mundy_HCI_hN2_NOG_NeuriteCount: CCTE's Neurite Outgrowth Assay in human hN2 cells for Neurite Count, Mundy Lab (AID 2284219; active = hit-call score of the fitted dose curve at least 0.9, where 1 is the maximum). The gist of the method: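 In this morphology assay, hNP1-derived neurons received test chemical 2 h post-plating and were fixed two days later in warm paraformaldehyde/sucrose containing Hoechst 33342. Neurites, labelled by rabbit anti-βIII-tubulin (1:800) and Alexa Fluor-488 (1:500), were counted automatically.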

Experiment [13] in a line: CCTE_Mundy_HCI_hN2_NOG_NeuriteLength: CCTE's Neurite Outgrowth Assay in human hN2 cells for Neurite Length, Mundy Lab (AID 2284220; active = hit-call score of the fitted dose curve at least 0.9, where 1 is the maximum). The method, boiled down: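 Read-out is neurite length from high-content imaging of βIII-tubulin/Alexa Fluor-488-labelled neurons, referenced to DMSO controls.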
Experiment [14] is described as follows: CCTE_Mundy_HCI_hN2_NOG_NeuronCount: CCTE's Neurite Outgrowth Assay in human hN2 cells for Neuron Count, Mundy Lab (AID 2284221; active = hit-call score of the fitted dose curve at least 0.9, where 1 is the maximum). The gist of the method: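 Read-out is the number of betaIII-tubulin-positive neurons imaged by automated high-content analysis, with DMSO as negative control.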
Experiment [15] can be described thus: CCTE_Mundy_HCI_Cortical_Synap_Neur_Matur_NeuriteCount: CCTE's Synaptogenesis and Neurite Maturation Assay in rat cortical cells for Neurite Count, Mundy Lab (AID 2284222).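 Also: exposure from day 7 to day 12 in vitro with readout at day 12.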 The gist of the method:
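Primary rat cortical cells were plated, treated with AraC at DIV 5, then exposed to chemicals from DIV 7 through DIV 12. After fixation and immunostaining for MAP2 and synaptophysin, imaging quantified neurites, with DMSO as the negative control.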

Experiment [16] is described as follows: CCTE_Mundy_HCI_Cortical_Synap_Neur_Matur_CellBodySpotCount: CCTE's Synaptogenesis and Neurite Maturation Assay in rat cortical cells for Cell Body Spot Count, Mundy Lab (AID 2284223). The gist of the method: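 Read-out: cell body-associated synaptophysin puncta per neuron, imaged after MAP2, synaptophysin and Hoechst staining. Rat cortical cells, AraC DIV 5, chemical dosing DIV 7, fixation DIV 12. Activity fitted in positive direction relative to DMSO baseline.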

A short description of experiment [17]: CCTE_Mundy_HCI_hNP1_Pro_ResponderAvgInten: CCTE's Proliferation Assay in human neuroprogenitor cells, Mundy Lab (AID 2284224; active = hit-call score of the fitted dose curve at least 0.9, where 1 is the maximum;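 also: human neural progenitor cells hNP1 derived from WA09 embryonic stem cells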). The gist of the method:
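Proliferation read as average intensity of BrdU-positive cells, imaged at 26.25 h post-dosing: chemical exposure started after 40–44 h culture, BrdU during final 4 h, paraformaldehyde fixation. Positive-direction fit relative to DMSO.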

Experiment [18] can be described thus: UKN2_HCS_IMR90_cell_viability: Viability Assessment in the University of Konstanz (UKN) Leist Lab Neural Crest Cell Migration Assay in human induced IMR90 Pluripotent Stem Cells (UKN2) (AID 2284233).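 Also: viability of neural crest cells differentiated from IMR90 iPSC measured by calcein-AM fluorescence imaging; cells exposed to compound for 24 h after a 24 h migration phase.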 The method, boiled down:
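Neural crest cells derived from IMR90 iPSC migrate into a stopper-free zone for 24 h in EGF/FGF medium, then are exposed to compound for 24 h. Viability assessed by calcein-AM and Hoechst staining with high-content imaging, fitted bidirectionally versus DMSO.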

The nature of experiment [19]: CCTE_Mundy_HCI_Cortical_NOG_NeuronCount: CCTE's Neurite Outgrowth Assay in rat cortical cells for Neuron Count, Mundy Lab (AID 2284236; active = hit-call score of the fitted dose curve at least 0.9, where 1 is the maximum;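 also: neurons counted by imaging betaIII-tubulin and Hoechst stained cortical cells; cells exposed to compound for about 48 hours before fixation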). The method, boiled down: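 Read-out: neuron number by high-content imaging of betaIII-tubulin (Alexa Fluor-488) and Hoechst-labelled rat primary cortical cells.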

Tumor necrosis factor (Homo sapiens), sequence (P01375 whole entry, looked up): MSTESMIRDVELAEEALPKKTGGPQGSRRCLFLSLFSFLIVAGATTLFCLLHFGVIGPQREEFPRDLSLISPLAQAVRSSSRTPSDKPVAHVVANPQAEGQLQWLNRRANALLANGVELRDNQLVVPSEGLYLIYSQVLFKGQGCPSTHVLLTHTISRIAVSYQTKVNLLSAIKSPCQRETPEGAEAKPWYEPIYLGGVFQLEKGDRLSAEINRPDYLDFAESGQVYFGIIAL

On to `COC(=O)c1sccc1S(=O)(=O)NC(=O)Nc1nc(C)nc(OC)n1`, for which the outcome in experiment [1], in experiment [2], in [3], in experiment [4] and in experiment [5] was inactive.
In the case of `CCCCCCCCC(=O)NCc1ccc(O)c(OC)c1`, the result in experiment [1], in experiment [2], in [3], in experiment [4] and in [5] was inactive.
With `Oc1cccc2cccnc12`, the result in experiment [6], in [7] and in experiment [8] was inactive.
In the case of `O=C(O)C(F)(F)C(F)(F)C(F)(F)C(F)(F)C(F)(F)C(F)(F)F`, the outcome in experiment [1], in [2], in experiment [3], in experiment [4] and in experiment [5] was inactive.
The AC50 is the concentration giving half of the maximal activity seen. Consider `ClC1=C(Cl)[C@]2(Cl)[C@H]3[C@H]([C@H]4C=C[C@H]3C4)[C@@]1(Cl)C2(Cl)Cl`, for which the AC50 in experiment [1] is 30.5 µM (active); in [2] it was 7.53 µM (active); in experiment [3], 36.3 µM (active); in experiment [4], 33.1 µM (active); in experiment [5] it was 3.97 µM (active).
On to `CC(C)CCCCCCOC(=O)c1ccccc1C(=O)OCCCCCCC(C)C`, for which the outcome in experiment [1], in experiment [2], in experiment [3], in experiment [4] and in experiment [5] was inactive.
With `COP(=S)(OC)Oc1ccc(Sc2ccc(OP(=S)(OC)OC)cc2)cc1`, the result in experiment [1], in experiment [3], in [4] and in [5] was inactive. In addition, in experiment [2], the AC50 was 28.9 µM (active).
In the case of `ClC(Cl)=C(Cl)C(Cl)=C(Cl)Cl`, the outcome in experiment [6], in experiment [2], in experiment [4], in [5] and in experiment [7] was inactive. Moreover, the AC50 in experiment [1] is 11.1 µM (active); in [3], 14.2 µM (active).
Regarding `COP(=S)(OC)Oc1cc(Cl)c(Cl)cc1Cl`, the outcome in experiment [1], in experiment [3] and in [4] was inactive. Further, the AC50 in [2] is 34.3 µM (active); in experiment [5], 31.1 µM (active).
As for `CC(C)(C)c1cc(O)ccc1O`, the result in experiment [6] and in experiment [8] was inactive. In addition, the AC50 in experiment [7] was 50 µM (active).
For the compound `COP(=O)(OC)O/C(=C\Cl)c1cc(Cl)c(Cl)cc1Cl`, the compound was called inactive in [9], in experiment [10], in [11], in experiment [15], in experiment [16] and in [18]. The compound was called inactive in experiment [19]. Besides, the concentration at half-maximal activity (AC50) is 6.28 µM (active) in experiment [12]; 5.52 µM (active) in [13]; 7.22 µM (active) in experiment [14]; 67 µM (active) in experiment [17]; 51.5 µM (active) in experiment [19].
On to `Nc1ccc(-c2ccc(N)c(Cl)c2)cc1Cl`, for which the outcome in experiment [1] was inactive. The half-maximal activity concentration (AC50) is 6.09 µM (active) in experiment [2], 20 µM (active) in experiment [3], 20 µM (active) in experiment [4] and 20 µM (active) in experiment [5].
